# Shown are actives, neighbours in structure and some others; about 10% of the full set was active somewhere.
# JMJD2A Tudor = JMJD2A Tudor domain (human) inhibition | O75164 | AlphaScreen JMJD2A-Tudor / H3K4me3 peptide binding | Potency, µM (series often up to 114 µM), without a hit: at the highest dose activity change, negative = inhibition, actives largely listed as inhibitors | 390,000 compounds, 4.4% hits | AID 504339; also: potency is read from the fitted curve at half-maximal effect; % is scaled to controls: 0 for no effect and ±100 for the full control effect; nearly all actives have a fitted effect of over 50% in size
# HP1b binding inh = blocks HP1-beta chromodomain binding to methylated histone tails. P83916. AlphaScreen HP1-beta / biotin-H3K9me3 peptide binding. Potency, µM (titrated, usually from 114 µM), inactives show at the highest dose activity change, negative = inhibition, hits mostly inhibitors. 390,000 compounds, 0.56% hits; also: potency is read from the fitted curve at half-maximal effect; nearly all actives have a fitted effect of over 70% in size
#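 AlphaScreen: HP1-beta (50 nM) preformed 30 min with biotin-H3(1-18)K9me3 peptide (50 nM) in PBS pH 7.4, 0.01% Tween-20. Compound added for 30 min at RT, then streptavidin donor/nickel chelate acceptor beads (10 ug/mL) for 30 min.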
# G9a block = blocks human histone lysine methyltransferase G9a; 350,000 compounds, 8.8% hits; Potency, µM (series often up to 102 µM), for inactives: at the top dose activity, negative = inhibition, hits mostly inhibitors; G9a H3K9 monomethylation, AlphaScreen, 2 h; Q96KQ7; AID 504332; also: potency is read from the fitted curve at half-maximal effect; % is scaled to controls: 0 for no effect and ±100 for the full control effect; nearly all actives have a fitted effect of over 75% in size
#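 G9a (20 nM) preincubated 15 min RT with compounds, then 500 nM biotinylated H3K9 peptide and 20 uM SAM added; 2 h RT reaction. Monomethyl-H3K9 product detected by AlphaScreen with anti-H3K9me1 antibody, streptavidin donor and anti-rabbit IgG acceptor beads.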
# Six1-Eya2 inh = blocks human Six1 binding to Eya2; AlphaScreen GST-Six1/His-Eya2 binding, biochemical; hits give low values; activity change, % (concentration not given with the values); 360,000 compounds, 0.56% hits; AID 651725; in the data active = activity change below about -65%; inconclusive = mostly about -30% to -63%; also: % is scaled to controls: 0 for no effect and ±100 for the full control effect
#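 Six1/Eya2 binding was read as AlphaScreen signal after compounds were pinned into GST-Six1 plus His-tagged Eya2 (5X stock 250/500 nM) in pH 8.0 Tris/NaCl/TCEP buffer, beads added, then incubated 1 h, 37 C, dark.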
# BAZ2B inh = inhibitors of human BAZ2B bromodomain; Q9UIF8; Potency, µM (highest dose often 114 µM), without a hit: at the highest dose activity change, negative = inhibition, most hits filed as inhibitors; 360,000 compounds, 4.4% hits; AlphaScreen BAZ2B-H3K14Ac peptide displacement; AID 504333; also: potency is read from the fitted curve at half-maximal effect; % is scaled to controls: 0 for no effect and ±100 for the full control effect; nearly all actives have a fitted effect of over 60% in size
#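 Compounds, titrated to a top concentration of 110 uM, were incubated 30 min at room temperature with preformed BAZ2B/acetyl-K14 H3 peptide complex (50 nM each). Proximity signal was measured by AlphaScreen after 20 min with beads.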
# CtBP-E1A blk = inhibitors of CtBP/E1A interaction | AlphaScreen GST-E1A/His-CtBP binding, 1536-well; hits give low values | AID 651724 | activity change, % (no concentration beside the values) | 340,000 compounds, 0.49% hits; in the data active = activity change below about -65%; inconclusive = mostly about -30% to -63%; also: % is scaled to controls: 0 for no effect and ±100 for the full control effect
#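 Protein mix (5X: 125 nM each GST-E1A, His-CtBP) was incubated with pinned compound 2 h at 37 deg C in dark, in 50 mM Tris pH 8.0 buffer with 300 mM NaCl. Glutathione donor and nickel acceptor beads followed; AlphaScreen signal read after 1 h.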
# * hit, by the source's call; ? = inconclusive; . = not tested or not shown; [ ] = dose if it differs, or a comment. Unless noted, calls follow the shape of the dose curve; as a rule, active = well fitted inhibition curve with a large enough effect; inconclusive = small, poorly fitted or top-dose-only effect; inactive = no such curve, though single readings can be large or run the other way.
SMILES,JMJD2A Tudor,HP1b binding inh,G9a block,Six1-Eya2 inh,BAZ2B inh,CtBP-E1A blk
CCCCN(CC)C(=O)Cn1c(=O)n(-c2ccc(OCC)cc2)c(=O)c2c3c(sc21)CCCC3,-28.0%,0.2%,-30.5%[59 µM],.,-12.4%,.
CCc1ccc2nc(N(CCN(C)C)C(=O)c3ccc4ncsc4c3)sc2c1,50.1µM*,?,10µM*,?,?,-19.0
O=c1c2ccccc2c(C=NCc2ccccn2)c(O)n1-c1ccccc1Cl,?,-16.8%,?,5.2,?,0.0
Cc1sc(NC(=O)COc2cccc(-n3cnnn3)c2)c(C#N)c1C,-21.6%,3.7%,-5.7%,0.9,-6.1%,1.4
Cc1cccc(C(C)C)c1NC(=O)C1CN(S(=O)(=O)c2ccccc2)CCN1S(=O)(=O)c1ccccc1 (centres undefined),-9.0%,31.4%,70.8µM*,-3.8,-4.0%,5.3
CCC(=O)N1CCc2cc(CNC(=O)c3ccc(OC)cc3)ccc21,-12.3%,9.9%,5.8%[59 µM],.,-5.3%,.
COc1ccc(CCNC(=O)c2cnc3ccc(C)cn3c2=O)cc1,-0.7%,32.6%,-1.7%[59 µM],.,-1.6%,.
CCN(CC)c1ccc(NC(=O)COC(=O)CCC(=O)c2cccs2)cc1,?,?,-15.0%[2.33 µM],-25.6,44.7µM*,.
Cn1c(=O)c2[nH]c(SCCN3CCOCC3)nc2n(C)c1=S,15.8µM*,5.3%[57 µM],.,-21.3,.,-26.3
Nc1ccc2c(c1)C/C(=C/c1ccco1)C2=O,-33.3%,-15.4%,7.08µM*,-3.1,?,6.3
CC(=O)Nc1ccc(C(=O)Nc2nc(-c3cccnc3)cs2)cc1,-18.0%,28.9%,3.98µM*,-5.9,-27.7%,-12.5
FC(F)(F)c1ccccc1-c1nc(NC2CCNCC2)c2ccccc2n1,.,.,25.7%[0.501 µM],.,.,.
COCCNCc1cc(C)n(-c2cc(S(=O)(=O)N3CCOCC3)ccc2N2CCCC2)c1C,5.01µM*,-36.9%,.,-3.5,.,-0.9
CCOc1ccccc1NC(=O)CCc1c(C)nc2c(c(C)nn2-c2ccccc2)c1C,-0.7%,40.6%,-10.4%[59 µM],.,-0.6%,.
CCOC(=O)Cn1nc(-c2ccccc2)nc1-c1ccccc1,5.62µM*,72.7%,27.6%[59 µM],5.6,5.8%,-3.3
COc1ccc(N2CCN(C(=O)c3ccc(SC)cc3OC)CC2)cc1,-34.4%,-10.3%,28.2µM*,-5.2,-37.0%,17.5
O=C(CNC(=O)c1ccc([N+](=O)[O-])cc1)OC(C(=O)Nc1cc(C(F)(F)F)ccc1Cl)c1ccccc1 (centres undefined),-21.9%,.,.,.,.,.
COC(=O)c1ccc(O)c(Sc2cc(C(=O)OC)ccc2O)c1,-2.8%,40.8%,10µM*,6.4,8.0%,1.5
CC(Oc1cccc(Cl)c1)C(=O)Nc1nc(-c2ccccn2)cs1 (centres undefined),50.1µM*,50.7%,31.6µM*,?,56.2µM*,-73.9*
Cc1ccc(N2CCN(C(=O)c3cc4cc5ccc(C)cc5nc4s3)CC2C)cc1 (centres undefined),-7.5%,28.4%,4.1%[59 µM],.,-18.8%,.
C/C=C/Cn1c(N(C)Cc2ccccc2)nc2c1c(=O)[nH]c(=O)n2C,-18.4%,20.4%,50.1µM*,-9.9,-27.6%,0.2
CCOC(=O)[C@@H]1[C@H]2COc3ccccc3[C@@H]2N2C(=O)N(c3ccc(Cl)cc3)C(=O)[C@]12C,-19.3%,30.3%,17.5%,0.1,-2.6%,2.3
COc1cccc(-n2c(Cc3cc(=O)[nH]c(=O)[nH]3)nnc2SCC(=O)NC2CCCCC2)c1,0.0%,52.3%,?,-3.0,5.3%,0.7
COc1ccc(-n2cnc3cc(NCc4cccs4)ccc32)cc1,-15.1%[11.4 µM],39.8µM*,?,-24.8,17.8µM*,?
CC1(C)Cc2c(sc(NC(=O)C(=O)N3CCCC3)c2C(N)=O)CO1,-33.6%,25.3%,50.1µM*,1.6,-34.2%,0.5
SMILES,JMJD2A Tudor,HP1b binding inh,G9a block,Six1-Eya2 inh,BAZ2B inh,CtBP-E1A blk
CCOC(=O)C1CCCN(C(=O)c2ccc(F)c(C)c2)CC1 (centres undefined),.,.,.,-7.2,.,-4.8
COc1cc(/C=N/Nc2cc(C)nc(NS(=O)(=O)c3ccc(C)cc3)n2)ccc1O,-22.4%,28.9%,-16.9%[59 µM],?,-27.2%,-18.5
COc1ccc(N(CC(=O)NCc2ccc3c(c2)OCO3)S(=O)(=O)c2c(C)nn(C)c2C)cc1,-4.2%,23.7%,79.4µM*,1.0,6.8%,9.1
Cn1c(=O)c(-c2ccc(Cl)cc2)nc2cnc(Nc3ccccc3)nc21,.,.,-1.9%[0.501 µM],.,.,.
COc1ccc(NS(=O)(=O)c2cc(Br)cc3c2N(C(C)=O)CC3)cc1,-14.4%,25.5%,-14.1%,-0.2,-20.6%,-3.5
COc1ccccc1Nc1c2c(nc3ccc(NC(=O)c4ccc(N(C)C)cc4)cc13)CCCC2,15.8µM*,-21.8%,7.94µM*,.,3.98µM*,.
COc1ccc2c(c1)C(=O)[C@@H](O)[C@H](c1ccc(OC)c(Br)c1)O2,2.2%,66.2%,-3.3%,-3.4,89.1µM*,-17.1
COc1cc(S(=O)(=O)NCc2ccccn2)ccc1Cl,31.6µM*,1.3%,25.4%[59 µM],3.1,-1.9%,8.8
CCOc1ccc(C2C(C(=O)/C=C/c3ccco3)=C(O)C(=O)N2CCN2CCOCC2)cc1OC (centres undefined),?,19.2%,44.7µM*,-6.5,.,-11.2
CCOC(=O)c1sc2cccc(F)c2c1S(=O)(=O)Nc1ccccc1F,-17.7%,99.8%,-0.2%[59 µM],.,-15.9%,.
CC(C)c1ccc(CNC(=O)c2ccc(N3CCCC3)c(NC(=O)NCc3ccc(F)cc3)c2)cc1,-7.6%,32.5%,-1.0%[12.7 µM],.,-19.5%,.

# High-throughput results (PubChem)
